# Among all 2,200 compounds or so, about 15 (0.7%) were called active. Only a selection was taken, and actives are over-represented in it overall. Unmarked numbers belong to inactive results.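 Rule for the calls: active = fitted half-maximal concentration for loss of luminescence signal no more than a set limit of log units above the top tested concentration; inconclusive = flat fit with 30 to 70% signal loss, or invalid fit; inactive = half-maximal concentration above that set limit.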
# Experiment: ADP-Glo luciferase signal interference – biochemical, luminescence, cell-free, homogeneous, artefact control for GSK3beta inhibitor project, dose response (AID 434947);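 note: kinase-free counter screen of ADP-Glo detection reagents for GSK3beta hits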
# Conditions: Cell-free ADP-Glo reagents, 5 uM ADP
row,SMILES,EC50
1,Cc1cnc(C(=O)OCC(=O)N2c3ccccc3CC2C)cn1 (stereo not given),> 30 µM
2,O=C(CCc1ccccc1)Nc1ccc2c(c1)OCCO2,> 30 µM
3,COc1ccc(C(=O)c2ccsc2N)cc1,> 30 µM
4,CC(C)c1ccc(NC2=CC(=O)CC(C)(C)C2)cc1,> 30 µM
5,COc1ccc(Nc2ccccc2C(=O)O)cc1,> 30 µM
6,CCOc1ccc(/C=N/Nc2ccccn2)cc1OC,> 30 µM
7,COc1ccc(Cl)cc1NC(=O)CS(=O)(=O)c1cccc2nsnc12,> 30 µM
8,CN(Cc1c(C(=O)N/N=C/c2ccccc2F)nnn1-c1nonc1N)c1ccccc1,> 30 µM
9,CCOC(=O)CCCSc1nnc(CCCCCN2C(=O)c3cccc4cccc(c34)C2=O)o1,> 30 µM
10,Cc1ccc(-c2nc(Nc3cccc(O)c3)c3ccccc3n2)cc1,> 30 µM
11,CCCC(=O)Nc1nn(CC(C)C)c2nc3cc(C)ccc3cc12,> 30 µM
12,CCCNC(=O)c1ccc(Cl)cc1Cl,> 30 µM
13,O=c1c2ccccc2cnn1-c1nc2ccccc2[nH]1,25.9 µM (active)
14,COC(=O)c1cn(NC(=O)c2cccnc2)c(=O)c2ccccc12,> 30 µM
15,COc1cccc(C2C3=C(CCCC3=O)Nc3[nH]n(-c4ccccc4)c(=O)c32)c1 (stereo not given),> 30 µM
16,O=c1c2[nH]c3ccccc3c2ncn1C1CCCCC1,> 30 µM
17,NC(=O)C1CCN(c2nc3c(S(=O)(=O)c4ccccc4)nnn3c3ccccc23)CC1,> 30 µM
18,O=C(CN(Cc1cccs1)C(=O)CCC(=O)Nc1ccccn1)NCc1ccccc1,> 30 µM
19,CC1CCN(Cc2c(C(=O)N/N=C/c3ccccc3O)nnn2-c2nonc2N)CC1,> 30 µM
20,CCCCC(CC)C(=O)Nc1ncc([N+](=O)[O-])s1 (stereo not given),> 30 µM
21,CCCCn1nc(NC(=O)CCC)c2cc3cc(OC)ccc3nc21,> 30 µM
22,COc1ccc(OC)c(C(O)c2coc3ccc(O)c(CN(C)C)c23)c1 (stereo not given),> 30 µM
23,Cc1ccc(Sc2ccc(/C=N/O)cc2[N+](=O)[O-])cc1,> 30 µM

row,SMILES,EC50
1,CC(C)CCNc1nc(N)c([N+](=O)[O-])c(NCC2CCCO2)n1 (stereo not given),> 30 µM
2,COc1cccc2cc(C(=O)CS(=O)(=O)c3ccc(C)cc3)c(=O)oc12,> 30 µM
3,CCc1ccc(/C=N/NC(=O)c2nnn(-c3nonc3N)c2CN2CCc3ccccc32)cc1,> 30 µM
4,CCOC(=O)c1nnn(-c2nonc2N)c1CSc1ccc(C)cc1,> 30 µM
5,Cc1ccccc1-c1nnc(SCc2ccc(F)cc2)o1,> 30 µM
6,CN(C)Cc1c(O)ccc2c(=O)c(-c3ccccc3)c(C(F)(F)F)oc12,> 30 µM
7,CC(C(=O)NCc1ccco1)n1cc([N+](=O)[O-])cn1 (stereo not given),> 30 µM
8,CCc1nnc(NC(=O)c2cc(-c3ccccc3)nn2-c2ccccc2)s1,> 30 µM
9,COc1cc(C(c2nnnn2C(C)(C)C)N2CCN(c3nc4ccccc4s3)CC2)ccc1O (stereo not given),> 30 µM
10,Cc1ccc2sc(N3CCN(CCNC(=O)c4ccco4)CC3)nc2c1C,> 30 µM
11,CN(C)c1ccc(C(=O)NN2C(=O)c3ccccc3C2=O)cc1,> 30 µM
12,CCCc1cc(=O)[nH]c(SCCOc2ccc(OCC)cc2)n1,> 30 µM
13,CC(C)CCNc1nc(N)c([N+](=O)[O-])c(NC2CCCCC2)n1,> 30 µM
14,CN1CCN(C(=O)Cn2ncc3c([nH]c4ccccc43)c2=O)CC1,> 11 µM
15,CCSc1nc2sc3c(c2c(=O)n1-c1ccccc1)CCN(C)C3,> 30 µM
16,COC(=O)C1=C(C)N(Cc2ccccc2)C(=NCc2ccc(OC)cc2)N[C@H]1c1cccc(F)c1,> 30 µM
17,Cc1ccc(S(=O)(=O)/N=C2/NC(=O)/C(=C/c3ccccc3)S2)cc1,> 30 µM
18,O=c1c(O[C@@H]2O[C@H](CO)[C@@H](O)[C@H](O)[C@H]2O)c(-c2ccc(O)c(O)c2)oc2cc(O)cc(O)c12,> 30 µM
19,Cc1cc(C(=O)OCCN2C(=O)c3ccccc3C2=O)c2ccccc2n1,> 30 µM
20,COc1ccc(NC(=O)c2sc(SC)nc2N)cc1,> 30 µM
21,Cc1cc(NC(=O)CSc2nnc(C3CC3)n2Cc2ccccc2)no1,> 30 µM
22,Cc1ccc(-c2cc(C(=O)NCCc3ccccn3)c3ccccc3n2)c(C)c1,> 30 µM

# From PubChem BioAssay AID434947 (Broad Institute, 2010)
